For 45 molecules, Potency results are on record in PubChem BioAssay (NCATS).

Records with an inconclusive call do not appear. Where a call stands in place of a potency, no number is given. Active and inactive are the calls of the source. Unless noted, calls follow the shape of the dose curve; as a rule, active = well fitted curve in the direction sought with a large enough effect in the repeat runs; inconclusive = weak or mixed curves; inactive = no such curve, though single readings can be large; an effect the other way counts as inactive or inconclusive.

The target of assay [1] is Calcium and integrin-binding protein 1 (Homo sapiens) (UniProt Q99828). The assay is described as follows: Primary qHTS for Identification of Calcium Integrin Binding Protein 1 (CIB1) Competitor (AID 1508620; active = well fitted curve in the direction sought with a large enough effect; an effect the other way counts as inactive or inconclusive;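 also: GST tagged CIB1 binding a fluorescein labelled alphaIIb integrin peptide tracer; top concentration of the series differs between compounds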). The procedure, abridged: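 Fluorescence polarization competition: CIB1-GST (1 uM final) preincubated with compound 15 min at room temperature, then FITC-labeled alphaIIb peptide (100 nM final) added for another 15 min. Polarization read at Ex 480/Em 540.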
Calcium and integrin-binding protein 1 (Homo sapiens), sequence (Q99828 whole entry, looked up): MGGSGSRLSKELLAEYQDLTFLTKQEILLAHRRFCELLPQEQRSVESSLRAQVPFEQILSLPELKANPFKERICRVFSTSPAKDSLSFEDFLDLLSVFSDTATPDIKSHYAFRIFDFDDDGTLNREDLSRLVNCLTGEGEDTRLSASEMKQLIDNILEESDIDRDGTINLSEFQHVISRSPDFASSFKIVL
For orientation: qHTS replaces the single test concentration by a dilution series.

Assay [2] concerns the target Cytochrome P450 2D6 (Homo sapiens) (UniProt P10635). The assay is described as follows: Cytochrome P450 family 2 subfamily D member 6 (CYP2D6) small molecule antagonists: luciferase biochemical (cell-free) qHTS assay (AID 1645840). Also: nearly all actives have a fitted effect of over 55% in size. Also: potency is read from the fitted curve at half-maximal effect. The gist of the method: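 P450-Glo CYP2D6 system: proluciferin substrate converted by enzyme to luciferin, read by luminescence proportional to activity. Enzyme-substrate mix with compound 10 min at room temperature, then NADPH regeneration 1 h before detection reagent.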

Cytochrome P450 2D6 (Homo sapiens), sequence (P10635 whole entry, looked up): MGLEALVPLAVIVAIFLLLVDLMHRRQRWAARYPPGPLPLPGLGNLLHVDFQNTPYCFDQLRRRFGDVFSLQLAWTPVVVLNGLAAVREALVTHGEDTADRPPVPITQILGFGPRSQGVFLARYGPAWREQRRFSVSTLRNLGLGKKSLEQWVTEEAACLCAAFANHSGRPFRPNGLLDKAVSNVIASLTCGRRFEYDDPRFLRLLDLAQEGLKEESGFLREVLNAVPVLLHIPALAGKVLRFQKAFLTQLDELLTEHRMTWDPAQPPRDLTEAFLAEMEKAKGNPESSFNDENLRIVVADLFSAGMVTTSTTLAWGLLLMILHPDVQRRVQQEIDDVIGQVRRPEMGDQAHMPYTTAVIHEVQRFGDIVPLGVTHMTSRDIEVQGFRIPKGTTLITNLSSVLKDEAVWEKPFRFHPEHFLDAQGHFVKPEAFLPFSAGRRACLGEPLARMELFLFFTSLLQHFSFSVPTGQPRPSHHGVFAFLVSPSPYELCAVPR

Turning to `CNCc1cc(-c2ccccc2F)n(S(=O)(=O)c2cccnc2)c1`, the Potency entry in assay [1] is “inactive”. Further, the Potency in assay [2] is 19 µM (active).
For `CCc1cc2c(cc1CC)CC(NCC(O)c1ccc(O)c3[nH]c(=O)ccc13)C2` (stereo not given), the Potency result in assay [1] was “inactive”. For the same molecule, the Potency in assay [2] is 9.52 µM (active).
Regarding `COc1cc2c(Nc3cc(F)c(Cl)c(Cl)c3)ncnc2cc1OCC1CCCN(C)CCC1`, the Potency entry in assay [1] was “inactive”. Besides, the Potency in assay [2] was 16.9 µM (active).
The corresponding values for `CC(C)c1ccc(NC(=O)Cn2cnc3c2c(=O)n(C)c(=O)n3C)cc1` are “inactive” and “inactive”.
Regarding `CCCn1ncc(CN2CCCC(C(=O)c3cccc(OC(C)C)c3)C2)c1C` (stereo not given), the Potency result in assay [1] was “inactive”. Also, the Potency in assay [2] is 0.338 µM (active).
Turning to `COc1ccccc1N1CCN(c2ncnc3n[nH]c(Br)c23)CC1`, the Potency result in assay [1] and in assay [2] was “inactive” each time.
Regarding `O=C(Nc1ccc(Cl)cc1)c1ccccc1NCc1ccncc1`, the Potency result in assay [1] was “inactive”. Besides, the Potency in assay [2] is 0.169 µM (active).
As for `Cc1ccccc1CN1CCn2c1nc1c(c2=O)CN(Cc2ccccc2)CC1`, the Potency entry in assay [1] is “inactive”. In addition, in assay [2], the Potency is 13.5 µM (active).
Turning to `O=c1[nH]c2ccccc2n1CCN1CCN(c2cccc(C(F)(F)F)c2)CC1`, the Potency result in assay [1] is “inactive”. Besides, the Potency in assay [2] is 7.56 µM (active).
As to `Cc1ccc(C)c(NC(=O)[C@@H]2CCCN2S(=O)(=O)c2cccc3cccnc23)c1`, in assay [1], the Potency entry was “inactive”. Moreover, the Potency in assay [2] was 16.9 µM (active).
Take `CN(C)S(=O)(=O)c1ccc(NC(=S)N2CCC(C(O)(c3ccccc3)c3ccccc3)CC2)cc1`: the Potency entry in assay [1] and in assay [2] was “inactive” in each case.
Turning to `COc1ccc2c(NC(=O)Nc3cccc(C(F)(F)F)n3)ccnc2c1`, the Potency entry in assay [1] and in assay [2] was “inactive” each time.
Take `COc1ccc(S(=O)(=O)N2CCC[C@H]2C(=O)Nc2cc(C)cc(C)c2)cc1`: the Potency result in assay [1] and in assay [2] was “inactive” throughout.
For `O=C(Nc1cc(C(F)(F)F)ccc1N1CCCCC1)c1ccncc1`, the Potency result in assay [1] is “inactive”. Moreover, the Potency in assay [2] is 8.49 µM (active).
In the case of `CC(C)n1nc(C#Cc2ccccc2)c2c(N)ncnc21`, the Potency result in assay [1] was “inactive”. Moreover, in assay [2], the Potency was 19 µM (active).
Turning to `C[C@@H]1C[C@H](C)CN(CCC(=O)Nc2ccc(Br)cc2)C1`, the Potency entry in assay [1] was “inactive”. The Potency in assay [2] was 0.0674 µM (active).
The like results for `N#Cc1ccc(O[C@@H]2c3ccccc3C[C@H]2N2CCC[C@@H](N)C2)c(Cl)c1` were, in that order, “inactive” and 0.169 µM (active).
In the case of `COc1ccc(CCN(C)CCCOc2nsc(-c3ccccc3)n2)cc1OC`, the Potency result in assay [1] is “inactive”. Moreover, the Potency in assay [2] was 1.51 µM (active).
Turning to `CC(C)OC(=O)N1CCC(Oc2ncnc3c2cnn3-c2ccc(S(C)(=O)=O)cc2F)CC1`, the Potency result in assay [1] and in assay [2] was “inactive” in each case.
Regarding `CCCc1ccc(OCC(=O)N(Cc2nc(-c3cccnc3)no2)C(C)C)cc1`, the Potency entry in assay [1] is “inactive”. Further, in assay [2], the Potency is 19 µM (active).
The corresponding values for `O=C(NC1(c2ccccc2)CC1)c1c(CN2CCC(N3CCCCC3)CC2)c(-c2cccc(C(F)(F)F)c2)nc2cc(Br)ccc12` are “inactive” and 4.77 µM (active).
Take `CC(C)c1cccc(C(C)C)c1NC(=O)Nc1ccc(Sc2ccc([N+](=O)[O-])cc2)cc1`: the Potency result in assay [1] and in assay [2] was “inactive” in each case.
For the molecule `CCC(=O)N1CCOc2c(cc(-c3ccc(OC)c(OC)c3)cc2OC[C@H]2CCCN(C)C2)C1`, in assay [1], the Potency result was “inactive”. In addition, the Potency in assay [2] was 13.5 µM (active).
For `CC(C)S(=O)(=O)Nc1ccc(F)c(C(=O)c2c[nH]c3ncc(-c4cccnc4)cc23)c1F`, the Potency entry in assay [1] is “inactive”. Further, the Potency in assay [2] is 5.35 µM (active).
For the molecule `CCN1C(C)(C)CC(Oc2ccc(C(=O)Nc3ccc(NC(=O)Nc4cc(C(C)(C)C)on4)cc3)nc2)CC1(C)C`, the Potency entry in assay [1] was “inactive”. Further, the Potency in assay [2] was 19 µM (active).
Turning to `C#Cc1cccc(Nc2nc3cc(C(=O)O)ccc3c3cncnc23)c1`, the Potency entry in assay [1] and in assay [2] was “inactive” throughout.
On to `CC(C)[C@@H](c1ccc(C(F)(F)F)cc1CN(Cc1cc(C(F)(F)F)cc(C(F)(F)F)c1)c1nnn(C)n1)N1CCC(C(=O)O)CC1`, for which, in assay [1], the Potency result is “inactive”. Besides, the Potency in assay [2] was 12 µM (active).
The corresponding values for `C#CCNCc1cc2cc(OCc3ccccc3)ccc2[nH]1` are “inactive” and 23.9 µM (active).
The corresponding values for `Cc1ccc(NC(=O)N2CCN(c3nc(N)nc4sc(-c5cccnc5)nc34)CC2)cc1` are “inactive” and 13.5 µM (active).
`O=C(NNc1nc2cc(F)ccc2n2cccc12)c1cnccn1`: the Potency entry in assay [1] and in assay [2] was “inactive” throughout.
Turning to `CC#C[C@@H](CC(=O)O)c1ccc(OCc2cccc(-c3ccc(C(F)(F)F)cc3)c2)cc1`, the Potency result in assay [1] and in assay [2] was “inactive” in each case.
For `Cc1[nH]c(/C=C2\C(=O)Nc3ccc(F)cc32)c(C)c1C(=O)NCCN1CCCC1`, the Potency result in assay [1] and in assay [2] was “inactive” in each case.
Regarding `COCCN(C(=O)c1cc(OC)c(OC)c(OC)c1)c1nc(-c2ccccc2)cs1`, the Potency result in assay [1] and in assay [2] was “inactive” each time.
For `C#CCOc1ccc2c(c1)c(-c1ccc(C(C)C)cc1)nc(=O)n2C(C)C`, in assay [1], the Potency entry is “inactive”. For the same molecule, in assay [2], the Potency was 23.9 µM (active).
Regarding `O=C(NCCCN1CCC2(CC1)OCc1ccccc12)[C@H]1CCCN1Cc1ccccc1`, the Potency result in assay [1] was “inactive”. In addition, the Potency in assay [2] is 2.13 µM (active).
With `CCCN1CCC=C(c2cc(-c3ccc(C)cc3)no2)C1`, in assay [1], the Potency entry is “inactive”. Besides, the Potency in assay [2] was 2.68 µM (active).
Take `OC1(CN2CCC(COc3noc4cccc(O[C@@H]5CCOC5)c34)CC2)CCOCC1`: the Potency entry in assay [1] is “inactive”. For the same molecule, the Potency in assay [2] is 6.74 µM (active).
The like results for `OC(c1ccc(-c2ccc(CN3CCN(Cc4ccncc4)CC3)cc2)c(F)c1)(C(F)(F)F)C(F)(F)F` were, in that order, “inactive” and 3.38 µM (active).
Take `COc1cc(CCc2cc(NC(=O)c3ccc(N4CC(C)NC(C)C4)cc3)n[nH]2)cc(OC)c1` (stereo not given): the Potency result in assay [1] was “inactive”. The Potency in assay [2] was 12 µM (active).
As for `CC(C)S(=O)(=O)NC[C@H](C)c1ccc(-c2ccc(CCNS(C)(=O)=O)cc2)cc1`, the Potency result in assay [1] and in assay [2] was “inactive” each time.
As for `O=C(Nc1ccccc1Br)NC1CCN(c2ccc(C(F)(F)F)cn2)C1` (stereo not given), the Potency result in assay [1] was “inactive”. In assay [2], the Potency was 10.7 µM (active).
Regarding `O=C(NCC1CCN(Cc2cccc(Cl)c2)CC1)[C@@H]1CCCN(c2ncnc3c2nc2n3CCCC2)C1`, in assay [1], the Potency result is “inactive”. Further, the Potency in assay [2] was 15.1 µM (active).
Consider `C=C(C)[C@@H]1CC=C(COC(=O)NC(=O)c2ncn3c(=O)n(C)nnc23)CC1`, for which the Potency entry in assay [1] and in assay [2] was “inactive” in each case.
Turning to `COC(C)(C)CCn1nc(Nc2c(C)cccc2C)c2cnc(Nc3ccc(OCCN4CCCC4)c(F)c3)nc21`, the Potency entry in assay [1] was “inactive”. Also, the Potency in assay [2] is 15.1 µM (active).
For the molecule `O=C(c1ccc(OC(F)F)c(C#Cc2ccccn2)c1)N1Cc2cccnc2C1`, in assay [1], the Potency entry is “inactive”. Moreover, the Potency in assay [2] is 21.3 µM (active).
